Rows were chosen to be rich in hits. Some 21% of all compounds tested hit in one or more screens of this group.
Pf growth 96h – Primary qHTS for delayed death inhibitors of the malarial parasite plastid, 96 hour incubation; Potency, µM (series often up to 28.7 µM), usual class: inhibitors; hit rate 6.9% among 320,000; P. falciparum luciferase reporter growth, 96 h
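Readout is luminescence from an integrated firefly luciferase in P. falciparum. Red cells, 2% hematocrit and 0.05% parasitemia final, were cultured with compound through two parasite generations (96 hours) at 37 C, 5% CO2.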
AMA1 RON2 block – qHTS for Inhibitors of AMA1-RON; Towards Development of Antimalarial Drug Lead: Primary Screen; Plasmodium falciparum AMA1 (3D7) - RON2 peptide interaction; AlphaScreen AMA1-biotinylated RON2 peptide binding; Potency, µM (doses to about 58.2 µM), most hits filed as inhibitors; hit rate 0.2% among 360,000; also: nearly all actives have a fitted effect of over 45% in size
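AMA1 (3D7) with his tag at 25 nM final met compounds first, then biotinylated RON2 peptide at 25 nM; detection used donor plus acceptor beads, 10 µg/mL apiece, read by AlphaScreen after 30 min at room temperature.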
Shiga toxin inh – A qHTS for Small Molecule Inhibitors of Shiga Toxin; Vero cells, Shiga toxin protein synthesis inhibition reporter; inhibition, % at 38.7 µM; hit rate 9.2% among 290,000; in the data active = inhibition mostly above about 28%, no sharp cut-off; inactive = mostly below about 43%
HCV inh – qHTS Assay for Inhibitors of Hepatitis C Virus (HCV); AID 651820, 2012; Potency, µM (series often up to 41.8 µM), most hits filed as inhibitors; hit rate 3.4% among 340,000; Huh7.5.1 HCVcc-Cre infection, luciferase reporter, 44 h
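Infectious HCVcc-Cre (~0.5 moi) was added to cells just after compound, with cells seeded 4 h earlier at 1,000 per well. Luciferase activity after 44 h culture reported infection; substrate was incubated 15 min at room temperature before reading.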
CHX counter – Cycloheximide Counterscreen for Small Molecule Inhibitors of Shiga Toxin; cell reporter, cycloheximide protein synthesis inhibition counterscreen; max response, %; hit rate 12% among 300,000; in the data active = max response mostly above about 13%, no sharp cut-off; inactive = mostly below about 14%; also: read at 38.3 µM for the half of the compounds with a filed dose
Pf growth 48h – Primary qHTS for delayed death inhibitors of the malarial parasite plastid, 48 hour incubation; P. falciparum luciferase growth in erythrocytes, 48 h; Potency, µM (titrated, usually from 28.7 µM), most hits filed as inhibitors; hit rate 5.9% among 310,000; AID 504832, 2011
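Read-out is firefly luciferase luminescence from an integrated reporter in P. falciparum, so falling signal marks reduced parasite growth. Infected erythrocytes were at 2% hematocrit and 0.1% parasitemia (final) in Albumax-supplemented RPMI 1640.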
Each line names hits and unclear results; the compound was inactive in the other large screens. Unless noted, calls follow the shape of the dose curve; as a rule, active = well fitted curve in the direction sought with a large enough effect; inconclusive = small, poorly fitted or top-dose-only effect, or another doubt; inactive = no such curve, though single readings can be large; an effect the other way counts as inactive or inconclusive.

Cc1onc(-c2c(Cl)cccc2Cl)c1C(=O)N=C(N)N1CC(C)OC(C)C1 (centres undefined)	Pf growth 96h 11.7µM, Pf growth 48h 3.29µM
COc1cccc(-c2nnc(NC(=O)c3ccc(S(=O)(=O)N4CCOCC4)cc3)o2)c1	HCV inh 13µM, Pf growth 48h inconclusive
C[C@H]1CN([C@@H](C)CO)C(=O)c2cc(C#CC3CCCC3)cnc2O[C@H]1CN(C)C(=O)Cc1ccccn1	none (no result: Pf growth 96h, Shiga toxin inh, HCV inh, CHX counter, Pf growth 48h)
O=C(CCC(=O)N1CCN(c2ccc(F)cc2)CC1)c1ccccc1	CHX counter 32.6
NC(=O)c1ccc(N=Nc2c(O)[nH]c(=O)[nH]c2=O)cc1	none (no result: AMA1 RON2 block)
COc1ccc(NC(=O)C2=CC(c3ccc(C)cc3)=NS(=O)(=O)N2C)cc1OC	HCV inh inconclusive
CCCS(=O)(=O)N1CCN(C2CCC(C)CC2)CC1 (centres undefined)	Pf growth 96h 10µM
CC(C)c1ccc(NC(=O)c2ccc3c(c2)C(=O)N(Cc2cccnc2)C3=O)cc1	none
O=S(=O)(c1ccccc1)N(CC1CO1)c1ccccc1 (centres undefined)	none
O=C(NC1CCCCCC1)c1ccc2c(=O)n3c(nc2c1)CCCCC3	CHX counter 31.3 (no result: Pf growth 48h)
CC(C)(CN1CCNCC1)NS(=O)(=O)c1ccc(Cl)cc1	Pf growth 96h inconclusive, HCV inh 3.98µM, Pf growth 48h 9.28µM (no result: Shiga toxin inh, CHX counter)
CCOc1ccccc1/C=C(\NC(=O)c1ccccc1)C(=O)NCCC(=O)O	Shiga toxin inh 43
CCCCc1ccc(Nc2ncnc3nc[nH]c23)cc1	CHX counter 23 (no result: Pf growth 48h)
CCOc1cc(N2CCOCC2)c(OCC)cc1NC(=O)C1CC(=O)N(c2ccc(C)cc2)C1 (centres undefined)	Pf growth 48h inconclusive (no result: Shiga toxin inh, CHX counter)
Cc1c(C(=O)Nc2ccncc2)sc2nc(-c3ccc(F)cc3)cn12	Pf growth 96h 2.33µM, HCV inh 10µM, CHX counter 16.8, Pf growth 48h 2.33µM
Cc1ccc(C)c(CN2CCC(CNC(=O)Nc3ccc(C)c(C)c3)CC2)c1	Pf growth 48h 4.1µM
CCOC(=O)c1ccc(N2Cc3ccccc3C2=NC(=O)c2cccc([N+](=O)[O-])c2)cc1	none (no result: Pf growth 96h, Shiga toxin inh, CHX counter, Pf growth 48h)
CC(C)CCN1CCN(CC(c2ccccc2)c2ccccc2)CC1CCO (centres undefined)	Pf growth 96h inconclusive, HCV inh inconclusive, Pf growth 48h 3.7µM
Cc1ccc(S(=O)(=O)CC(=O)Nc2cccc(C)n2)cc1	Pf growth 96h inconclusive
CCS(=O)(=O)N1CCCC(C(=O)NCCCN2CCCC2=O)C1 (centres undefined)	Pf growth 96h 10µM
CCCC[C@]12Cc3cc(C#N)ccc3C(O1)c1c(c3cc(F)ccc3oc1=O)O2	Pf growth 96h 1.3µM (no result: AMA1 RON2 block, HCV inh)
CCOC(=O)[C@]12CCC=C1N(Cc1ccc3c(c1)OCO3)C(=O)[C@H](CC(=O)N1CCC(c3ccccc3)CC1)C2	none (no result: Pf growth 96h, Shiga toxin inh, HCV inh, CHX counter, Pf growth 48h)
C=C(C)c1cccc(C(C)(C)NC(=O)N2CCC(C)CC2)c1	none (no result: Pf growth 48h)
O=c1c2ccccc2nc(SCc2cn3ccsc3n2)n1-c1ccc(F)cc1	Pf growth 96h inconclusive, Pf growth 48h inconclusive
COc1ccccc1C(=O)COC(=O)/C=C/c1ccccc1	Shiga toxin inh 100, CHX counter 53
CCOc1ccc(CNCc2ccccc2Cl)cc1	Shiga toxin inh 51, CHX counter 32
O=C(Cn1nnc2ccccc21)OCC(=O)c1ccc(F)cc1	CHX counter 9.4
O=C(Nc1ccc(Br)cc1)c1ccc(CSC2=NCCS2)cc1	Pf growth 96h inconclusive, Shiga toxin inh 80.5, HCV inh inconclusive, CHX counter 61.5
CN1N=C(c2ccc(F)c(F)c2)CSC1=NCc1ccccc1	none
COc1ccc(CCNC(=O)c2cc3c(=O)n4ccccc4nc3n(Cc3ccco3)c2=N)cc1OC	HCV inh 2.2µM, CHX counter 15
O=C(NC1CC1)c1ccc(CSCc2cccc(F)c2)o1	HCV inh inconclusive, CHX counter 11 (no result: Pf growth 48h)
CCCCn1c(N)c(N(CCC(C)C)C(=O)C2CC(=O)N(CCc3ccc(OC)c(OC)c3)C2)c(=O)[nH]c1=O (centres undefined)	Pf growth 48h inconclusive (no result: Shiga toxin inh, CHX counter)
